# This is a sample that favours compounds with a hit; in the whole collection about 1.8% have one here.
# MLLE-PAM2 inh: inhibitors of microRNA-mediated deadenylation, human PABP1 MLLE binding. GST-MLLE / FITC-PAM2 fluorescence polarization. 0.36% of 360,000 active. P11940. inhibition, % at 20 µM; in the data active means inhibition above about 35%, passing the limit was not always enough;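 further: plate controls were DMSO wells with GST-MLLE for no effect and wells lacking GST-MLLE protein for full effect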
# Target sequence (P11940 whole entry, looked up): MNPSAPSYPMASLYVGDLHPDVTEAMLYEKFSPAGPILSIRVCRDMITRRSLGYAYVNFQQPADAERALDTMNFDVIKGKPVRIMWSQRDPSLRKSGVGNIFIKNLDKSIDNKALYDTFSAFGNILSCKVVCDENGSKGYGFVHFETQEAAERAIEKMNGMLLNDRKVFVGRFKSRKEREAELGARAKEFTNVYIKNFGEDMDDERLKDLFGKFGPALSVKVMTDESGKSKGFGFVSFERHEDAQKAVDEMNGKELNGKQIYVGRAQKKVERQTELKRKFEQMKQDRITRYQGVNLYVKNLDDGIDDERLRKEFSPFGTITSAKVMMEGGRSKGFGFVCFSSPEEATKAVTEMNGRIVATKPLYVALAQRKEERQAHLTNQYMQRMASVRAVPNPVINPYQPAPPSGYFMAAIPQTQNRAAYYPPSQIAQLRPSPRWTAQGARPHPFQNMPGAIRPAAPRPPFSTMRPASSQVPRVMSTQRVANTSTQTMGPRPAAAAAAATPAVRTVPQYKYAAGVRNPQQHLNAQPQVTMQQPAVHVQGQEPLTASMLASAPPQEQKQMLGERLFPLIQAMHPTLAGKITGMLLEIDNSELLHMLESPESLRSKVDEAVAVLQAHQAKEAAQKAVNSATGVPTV
# MEX-5 binding: C. elegans MEX-5 TCR-2 RNA binding activity | MEX-5/FITC-TCR2 RNA binding, fluorescence polarization; active compounds read low | activity score (negative = inhibition of binding), % at 10 µM | 0.38% of 300,000 active;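 active means inhibition past about -25% in most replicates, and total fluorescence under double the plate's negative control median, limit read from the data; inconclusive means replicates evenly split on the limit, or fluorescence at least double controls; inactive means too little inhibition in most replicates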;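 further: 0% = DMSO and -100% = 5 µM competing unlabeled TCR2 RNA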
# EBV gp42 inh: EBV gp42 inhibition; inhibition, % (tested at 21.74 µM); AID 1085; Q1HVG2; 0.42% of 220,000 active; Fluorescence polarization binding assay, mP read-out; in the data active means inhibition above about 50%
# eIF4H FP inh: inhibitors of RNA binding by human eIF4H; Q15056; eIF4H fluorescence polarization binding assay; inhibition, % at 35 µM; 0.94% of 290,000 active;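 further: calls also rest on retests at 20 µM and on dose response follow-up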
# PABP polyA inh: PABP-poly(A) binding inhibition; AID 2014; calls only at 35 µM; P11940; 1% of 290,000 active; PABP-poly(A) RNA binding, fluorescence polarization;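 further: calls also rest on retests at 20 µM and on dose response follow-up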
# Starred values were filed as active, the others as inactive; i = inactive; ? = inconclusive; nt = not tested or not shown; + = active, no number; ! = not confirmed by another sample. Unless noted, how the calls were made is not given here.
SMILES,MLLE-PAM2 inh,MEX-5 binding,EBV gp42 inh,eIF4H FP inh,PABP polyA inh
CN(C)C1CCCCC=CC(=O)NC1 (stereo not drawn),1,nt,nt,nt,nt
CN1CCC2(CC1)C1CN(C)CC=C1C(C#N)=C(N)C2(C#N)C#N (stereo not drawn),93,?,76*!,?,?
COCCN1C(=O)CCC1(C)C(=O)Nc1ccc2c(c1)OCCO2 (stereo not drawn),-1,nt,nt,nt,nt
CC(NC(=O)C1CCN(Cc2ccc(Oc3ccccc3)cc2)CC1)c1cccc2ccccc12 (stereo not drawn),-18,nt,nt,nt,nt
COC(=O)CCC(=O)OC1(C)C(=O)C2=CN(Cc3ccco3)C(c3ccc(OC)cc3)=CC2=C(Br)C1=O (stereo not drawn),nt,-37*,nt,nt,nt
O=C(O[C@@H]1OC2COC(=O)c3cc(O)c(O)c(O)c3-c3c(cc(O)c(O)c3O)C(=O)O[C@@H]([C@H]1O)[C@@H]2O)c1cc(O)c(O)c(O)c1,29,-67*,-14,105,i
CC(Oc1ccccc1Cl)C(=O)Nc1ccc(S(=O)(=O)N2CCN(C)CC2)cc1 (stereo not drawn),40*,nt,nt,nt,nt
CCOC(=O)SC1=N/C(=C\c2ccc(N(C)C)cc2)C(=O)S1,-124,nt,-17,111*,+
O=C1OC(Cc2ccccc2)(c2ccccc2)c2ccccc21 (stereo not drawn),-3,nt,nt,nt,nt
Cc1ccc(/C=C/C(=O)O)cc1S(=O)(=O)N1CCCCC1,-2,-30*,-19,5,i
O=C1CSc2ccc(C(=O)N3CCCCC3)cc2N1,31,nt,nt,nt,nt
O=C(CCc1n[nH]c(=O)[nH]c1=O)N/N=C/c1ccco1,-1,-2,16,77*,+
CCOC(=O)c1cc2c(=O)n3ccccc3nc2n(Cc2ccccc2)c1=N,-3,3,-11,-10,i
O=C1c2ccccc2C(=O)N1Cc1ccco1,-8,0,-3,-16,i
O=C1c2cccc3cc([N+](=O)[O-])cc(c23)C(=O)N1/N=C/c1ccc(O)cc1O,2,0,96*,91*,+
O=C(Nc1ccc(Cl)cc1)C(Cl)C(=O)c1ccccc1 (stereo not drawn),32,-1,nt,-17,i
O=C1Nc2cc(Cl)cnc2N2CCCC12 (stereo not drawn),4,-37*,72*,61*,i
Cc1cc(-c2ccccc2)c(C#N)c(=S)[nH]1,36,0,83*,-9,i
COc1ccc(N2C3=C(CC4=C2CCCC4=O)C(=O)CCC3)cc1,79*,-4,19,105*,+
CC(=O)NC(C)(c1ccccc1)c1nc(-c2cccc(C(F)(F)F)c2)cs1 (stereo not drawn),7,nt,nt,nt,nt
Cc1cc(F)cc(-c2cc(C(=O)NCc3ccccn3)[nH]n2)c1,-3,nt,nt,nt,nt
COC1=CC(C)C2CC3OC(O)CC4C(C)=C(OC)C(=O)C(C2(C)C1=O)C34C (stereo not drawn),-1,nt,nt,nt,nt
CCOC(=O)Nc1ccc2c(c1)C(=NNC(=S)NC)c1ccccc1-2,31,nt,nt,nt,nt
C=CCN1C(=O)/C(=C2/Sc3ccccc3N2CCCS(=O)(=O)O)SC1=S,41*,-1,-14,12,i
COc1ccccc1N(C)S(=O)(=O)c1ccc(C(=O)Nc2cc(OC)c(OC)c(OC)c2)cc1,-3,nt,nt,nt,nt
SMILES,MLLE-PAM2 inh,MEX-5 binding,EBV gp42 inh,eIF4H FP inh,PABP polyA inh
Cc1cc(C(C)C)n2c(nc3ccccc32)c1C#N,nt,1,-2,-1,i
CCC1C(=O)C(C)(C)C(=O)OC1c1ccc([N+](=O)[O-])cc1 (stereo not drawn),7,0,nt,110*,+
Cc1ccc(Cc2c(-c3ccccc3)nc3cc(C)c(Br)c(C)n23)cc1,4,nt,nt,nt,nt
COc1ccc(CCNc2nc(-c3ccncc3)cs2)cc1OC,-7,5,-16,10,i
CCn1nc(-c2ccccc2)c2nc3ccccc3nc21,124,?,93*,?,?
Cc1ccc2c(c1)c1ccc3c(c1n2C)C(=O)C=CC3=O,42*,nt,-14,24,i
COc1ccc(NC(=O)/C(C#N)=C\c2ccc(Br)o2)cc1,-9,0,33,80*,+
CCOC(=O)C1=C(C)N(C)C(=O)NC1c1cc2c(cc1[N+](=O)[O-])OCO2 (stereo not drawn),14,-7,-46,93*,+
COC(=O)CCCC1=CC2=CC(=O)C(C)(OC(=O)c3ccco3)C(=O)C2=CO1 (stereo not drawn),nt,-42*,nt,nt,nt
N[C@@H](Cc1cc(I)c(Oc2ccc(O)c(I)c2)c(I)c1)C(=O)O,-91,1,-2,39,i
Cc1cc(C)n2nc(C(=O)OCC(=O)c3cc(C)n(C)c3C)nc2n1,8,-2,-20,62*,i
CCCCn1c2nc3ccccc3nc2c2c(=O)n(CCC)cnc21,0,5,-11,-8,i
NC(=O)N1c2ccccc2CC(=O)c2ccccc21,61*,-12,11,71*!,+!
CC(=O)Oc1ccccc1/C=C/c1ccc2ccccc2[n+]1C,-114,-1,nt,18,+
N#CC1=C(N)C(C#N)(C#N)C(c2cccnc2)C2CCCC=C12 (stereo not drawn),nt,-26*,49,120*,i
C=CCCC(=O)N1C[C@H]2CON(C)[C@H]2C[C@H]1c1ccc(-n2ccnc2)cc1,5,nt,nt,nt,nt
COc1ccc2c(c1)c(=O)oc1c(C)c(OCc3cc(C(=O)O)oc3C)ccc12,2,0,-6,84,+
CC(C)N1CCC1(C)C(=O)Nc1nc2ccccc2[nH]1 (stereo not drawn),-2,nt,nt,nt,nt
O=C(CNS(=O)(=O)c1ccc([N+](=O)[O-])cc1)N/N=C/c1ccc(O)cc1O,-14,-57*,nt,-3,i
COC(=O)C(C)(C(=O)OC)c1ccccc1[N+](=O)[O-],0,1,-31,?,+
CCCCOc1ccc(C2OC34CCCCC3C(C#N)(C#N)C2(C#N)C(=N)O4)cc1 (stereo not drawn),81,nt,-1,?,?
CCC(=O)N/N=C/c1ccc(OS(=O)(=O)c2ccccc2)cc1,-2,-1,-27,1,i
FC(F)Oc1ccc(NC(=S)NCc2ccccc2)cc1,-24,0,-19,2,i
COCCCN(C(=O)CSCC(=O)Nc1ccc(C)cc1)c1c(N)n(Cc2ccccc2)c(=O)[nH]c1=O,-12,nt,nt,nt,nt
CC(C)CC1C(=O)N(Cc2cn(Cc3ccco3)nn2)CCS(=O)(=O)N1Cc1ccc(-c2ccccc2)cc1 (stereo not drawn),0,nt,nt,nt,nt
CCCCN(C(=O)c1cc(-c2ccco2)nc2ccccc12)c1c(N)n(CCCC)c(=O)[nH]c1=O,12,1,nt,nt,nt
O=[N+]([O-])c1cccc(/C=N/N=C\c2ccccc2)c1,-8,0,nt,0,i
CCCCn1nnnc1C(c1cccc2ccccc12)N1CCN(C/C=C/c2ccccc2)CC1 (stereo not drawn),-2,nt,nt,nt,nt
CC(=O)c1ccc(S(=O)(=O)Nc2cccc(-n3cnnn3)c2)cc1,0,-1,nt,98*,+
O=C(OCCN1C(=O)c2ccccc2C1=O)c1cc(S(=O)(=O)N2CCOCC2)ccc1Cl,1,0,-6,1,i
